Here are results for 15 sequences from paper PMC4081100, “A DNA-binding-site landscape and regulatory network analysis for NAC transcription factors in Arabidopsis thaliana”.

Experiment in all cases: universal protein binding microarray (PBM); transcription factors of Arabidopsis thaliana; high values mean tight binding
The target in one assay is T1, GST-ANAC092(1-176) (Arabidopsis thaliana, UniProt Q9FKA0 1-176).
T1 sequence: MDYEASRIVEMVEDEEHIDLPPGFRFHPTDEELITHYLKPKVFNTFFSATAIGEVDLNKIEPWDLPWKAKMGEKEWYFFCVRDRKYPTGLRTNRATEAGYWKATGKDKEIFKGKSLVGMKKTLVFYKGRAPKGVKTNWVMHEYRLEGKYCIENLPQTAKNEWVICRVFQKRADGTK
The following applies: protein: recombinant; tags: GST; chain copies: 2; dsDNA, one strand shown. In short, it runs like this: (§1)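 Each value is a normalised enrichment score (E-score) describing binding. The GST-tagged proteins, NAC-domain, full-length or DNA-binding-domain, were induced in cells (zinc-finger proteins with zinc acetate added) and purified on glutathione–Sepharose 4B. They were applied at 200 to 500 nM final, in duplicate, to double-stranded custom all-10-mer Agilent 4 × 180K arrays, and gapped and ungapped 8-mers were scored.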

Another assay addresses T2, GST-ANAC055(1-171) (Arabidopsis thaliana, UniProt Q9LDY8 1-171).
T2 sequence: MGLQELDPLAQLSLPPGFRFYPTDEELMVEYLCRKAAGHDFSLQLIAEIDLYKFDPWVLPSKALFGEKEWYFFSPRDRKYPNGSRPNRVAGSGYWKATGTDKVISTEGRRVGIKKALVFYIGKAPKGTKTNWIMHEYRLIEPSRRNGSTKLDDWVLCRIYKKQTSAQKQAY
The note with it: protein: recombinant; tags: GST; chain copies: 2; dsDNA, one strand shown. In short, it runs like this: as §1

Assay [1] has as its target T3, GST-ANAC092(1-285) full length (Arabidopsis thaliana, UniProt Q9FKA0 1-285).
T3 sequence: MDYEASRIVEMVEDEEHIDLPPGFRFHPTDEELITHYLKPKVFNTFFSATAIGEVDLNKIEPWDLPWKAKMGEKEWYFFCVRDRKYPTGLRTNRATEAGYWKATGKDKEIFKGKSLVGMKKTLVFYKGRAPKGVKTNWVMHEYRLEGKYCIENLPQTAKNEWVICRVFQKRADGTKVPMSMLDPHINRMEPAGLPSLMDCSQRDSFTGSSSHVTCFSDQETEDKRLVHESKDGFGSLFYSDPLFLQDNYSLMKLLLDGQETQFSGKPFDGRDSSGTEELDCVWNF
The following applies: protein: recombinant; tags: GST; chain copies: 2; dsDNA, one strand shown. Summed up:
as §1

The target in the next assay is T4, GST-NAP(1-166) (Arabidopsis thaliana, UniProt O49255 1-166).
T4 sequence: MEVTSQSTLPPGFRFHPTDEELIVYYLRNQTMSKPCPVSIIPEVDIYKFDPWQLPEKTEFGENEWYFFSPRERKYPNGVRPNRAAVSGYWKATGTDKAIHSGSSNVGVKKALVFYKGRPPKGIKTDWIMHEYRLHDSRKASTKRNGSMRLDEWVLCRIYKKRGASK
The following applies: protein: recombinant; tags: GST; chain copies: 2; dsDNA, one strand shown. In short, it runs like this:
as §1

A further assay deals with T5, GST-NST2(1-184) (Arabidopsis thaliana, UniProt Q9M274 1-184).
T5 sequence: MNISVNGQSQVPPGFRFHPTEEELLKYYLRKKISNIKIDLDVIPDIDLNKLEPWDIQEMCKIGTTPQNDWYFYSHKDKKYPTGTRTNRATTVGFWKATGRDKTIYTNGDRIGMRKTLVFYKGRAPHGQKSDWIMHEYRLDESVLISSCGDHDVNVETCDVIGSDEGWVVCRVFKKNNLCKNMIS
The following applies: protein: recombinant; tags: GST; chain copies: 2; dsDNA, one strand shown. In short, it runs like this:
as §1

For the next assay, the target named is T6, GST-SND1(1-203) (Arabidopsis thaliana, UniProt Q9LPI7 1-203).
T6 sequence: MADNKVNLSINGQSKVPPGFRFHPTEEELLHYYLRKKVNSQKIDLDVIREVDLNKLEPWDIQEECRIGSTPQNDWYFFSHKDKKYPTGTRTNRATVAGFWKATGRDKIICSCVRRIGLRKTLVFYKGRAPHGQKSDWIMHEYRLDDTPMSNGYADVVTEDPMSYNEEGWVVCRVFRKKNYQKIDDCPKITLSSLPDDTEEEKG
The note with it: protein: recombinant; tags: GST; chain copies: 2; dsDNA, one strand shown. Summed up: as §1

In the next assay the target is T7, GST-VND7 NAC domain (Arabidopsis thaliana, UniProt Q9C8W9 9-158).
T7 sequence: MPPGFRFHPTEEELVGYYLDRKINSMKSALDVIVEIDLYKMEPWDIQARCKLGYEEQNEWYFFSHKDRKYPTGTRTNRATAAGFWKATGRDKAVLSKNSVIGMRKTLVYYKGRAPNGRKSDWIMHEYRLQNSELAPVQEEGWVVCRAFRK
The following applies: protein: recombinant; tags: GST; chain copies: 2; dsDNA, one strand shown. In short, it runs like this:
as §1

A further assay has as its target GST-WRKY1(266-371) (Arabidopsis thaliana, UniProt Q9SI37 266-371). The note with it: protein: recombinant; tags: GST; dsDNA, one strand shown. Summed up:
as §1

The target of another assay is T8, GST-ANAC019 NAC domain (Arabidopsis thaliana, UniProt Q9C932 14-162).
T8 sequence: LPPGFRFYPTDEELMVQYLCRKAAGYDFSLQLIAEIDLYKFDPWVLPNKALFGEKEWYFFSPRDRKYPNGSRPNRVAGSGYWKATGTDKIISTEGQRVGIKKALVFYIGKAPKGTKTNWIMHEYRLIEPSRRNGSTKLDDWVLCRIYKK
The following applies: protein: recombinant; tags: GST; chain copies: 2; dsDNA, one strand shown. Summed up:
as §1

The target of the next assay is T9, GST-ATAF1 NAC domain (Arabidopsis thaliana, UniProt Q39013 7-158).
T9 sequence: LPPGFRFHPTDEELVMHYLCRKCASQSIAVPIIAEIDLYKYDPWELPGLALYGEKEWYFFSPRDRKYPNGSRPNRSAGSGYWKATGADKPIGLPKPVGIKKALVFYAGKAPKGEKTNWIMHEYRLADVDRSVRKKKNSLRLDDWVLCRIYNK
The note with it: protein: recombinant; tags: GST; chain copies: 2; dsDNA, one strand shown. Summed up: as §1

In another assay the target is GST-NTL6(1-168) (Arabidopsis thaliana, UniProt Q9SCK6 1-168). The note with it: protein: recombinant; tags: GST; chain copies: 2; dsDNA, one strand shown. Summed up: as §1
The next assay has as its target T10, GST-NTL8 NAC domain (Arabidopsis thaliana, UniProt Q9XIN7 14-156).
T10 sequence: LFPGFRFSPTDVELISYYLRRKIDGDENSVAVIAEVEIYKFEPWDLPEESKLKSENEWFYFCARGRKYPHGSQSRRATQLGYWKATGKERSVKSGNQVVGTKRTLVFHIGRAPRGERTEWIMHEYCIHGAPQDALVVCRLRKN
The note with it: protein: recombinant; tags: GST; chain copies: 2; dsDNA, one strand shown. Summed up:
as §1

Sequence of GST-WRKY1(266-371) (Q9SI37 266-371): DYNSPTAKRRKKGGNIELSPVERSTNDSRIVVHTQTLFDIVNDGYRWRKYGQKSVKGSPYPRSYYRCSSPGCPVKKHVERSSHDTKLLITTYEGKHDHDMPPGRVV
Sequence of GST-NTL6(1-168) (Q9SCK6 1-168): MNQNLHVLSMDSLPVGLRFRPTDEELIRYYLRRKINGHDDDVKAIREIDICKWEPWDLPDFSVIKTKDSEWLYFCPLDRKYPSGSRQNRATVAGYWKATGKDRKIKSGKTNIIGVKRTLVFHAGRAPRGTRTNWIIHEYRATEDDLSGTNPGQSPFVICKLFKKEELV

For the sequence CTAGCGTA, the binding signal with GST-ANAC092(1-176) was found to be 0.262 E-score; in the assay with GST-ANAC055(1-171), 0.0674 E-score; in assay [1] it was 0.398 E-score; with GST-NAP(1-166), 0.0722 E-score; with GST-NST2(1-184) it was 0.168 E-score; in the assay with GST-SND1(1-203), 0.45 E-score. Moreover, the binding signal with GST-VND7 NAC domain came to 0.118 E-score.

With CGTAGACC, the binding signal was 0.0522 E-score with GST-SND1(1-203) and 0.434 E-score with GST-WRKY1(266-371).

CCACGCCA: the binding signal in the assay with GST-ANAC092(1-176) was 0.372 E-score; in the assay with GST-ANAC019 NAC domain, 0.0852 E-score; with GST-ANAC055(1-171), 0.0687 E-score; in the assay with GST-ATAF1 NAC domain, 0.145 E-score; in assay [1], 0.415 E-score; with GST-NAP(1-166), 0.0773 E-score. Besides, the binding signal came out at 0.0528 E-score with GST-NST2(1-184), 0.141 E-score in the assay with GST-SND1(1-203) and 0.102 E-score in the assay with GST-VND7 NAC domain.

For GAAGGGAA, the binding signal with GST-ANAC092(1-176) stood at 0.091 E-score; in the assay with GST-NTL6(1-168), 0.227 E-score; with GST-ANAC019 NAC domain it was 0.101 E-score; in the assay with GST-NST2(1-184), 0.0954 E-score; in the assay with GST-NTL8 NAC domain it was 0.44 E-score; in the assay with GST-SND1(1-203), 0.112 E-score. Besides, the binding signal with GST-VND7 NAC domain is 0.0803 E-score.

With ACGCTATC, the binding signal worked out at 0.43 E-score in the assay with GST-ANAC092(1-176); 0.106 E-score in the assay with GST-ANAC019 NAC domain; 0.0721 E-score with GST-ATAF1 NAC domain; 0.454 E-score in assay [1]; 0.104 E-score in the assay with GST-NAP(1-166); 0.303 E-score with GST-NST2(1-184). Besides, the binding signal with GST-SND1(1-203) stood at 0.431 E-score; in the assay with GST-VND7 NAC domain it was 0.0789 E-score.

Turning to AGGGGAAA, the binding signal with GST-ANAC092(1-176) is 0.191 E-score; with GST-NTL6(1-168), 0.14 E-score; with GST-ANAC019 NAC domain it was 0.112 E-score; in assay [1] it was 0.0577 E-score; with GST-NAP(1-166), 0.101 E-score; with GST-NTL8 NAC domain, 0.412 E-score. For the same sequence, the binding signal was 0.0998 E-score with GST-SND1(1-203) and 0.132 E-score with GST-VND7 NAC domain.

Take AAGCACGC: the binding signal with GST-ANAC092(1-176) came to 0.32 E-score; in the assay with GST-ANAC019 NAC domain it was 0.127 E-score; in the assay with GST-ATAF1 NAC domain, 0.121 E-score; in assay [1] it was 0.407 E-score; in the assay with GST-NAP(1-166) it was 0.0699 E-score; with GST-NST2(1-184), 0.0521 E-score. The results for the binding signal in the assay with GST-SND1(1-203) and in the assay with GST-VND7 NAC domain were 0.21 E-score and 0.0817 E-score, respectively.

Take CTTTCCTC: the binding signal with GST-ANAC092(1-176) came out at 0.0932 E-score; in the assay with GST-NTL6(1-168) it was 0.104 E-score; in the assay with GST-ANAC019 NAC domain, 0.0599 E-score; with GST-ANAC055(1-171), 0.0748 E-score; with GST-NTL8 NAC domain, 0.453 E-score; with GST-SND1(1-203) it was 0.147 E-score. Moreover, the binding signal with GST-VND7 NAC domain is 0.0728 E-score.

For the sequence GAGGGTAA, the binding signal was 0.0757 E-score with GST-ANAC092(1-176); 0.17 E-score in the assay with GST-NTL6(1-168); 0.0669 E-score with GST-ANAC055(1-171); 0.123 E-score with GST-ATAF1 NAC domain; 0.109 E-score in [1]; 0.173 E-score with GST-NST2(1-184). The figures for the binding signal with GST-NTL8 NAC domain, with GST-SND1(1-203) and in the assay with GST-VND7 NAC domain were 0.474 E-score, 0.108 E-score and 0.079 E-score, respectively.

GTCAAGCA: the binding signal in assay [1] came out at 0.106 E-score; in the assay with GST-SND1(1-203), 0.0699 E-score; with GST-WRKY1(266-371), 0.44 E-score.

For AGTCTACG, the binding signal is 0.0568 E-score with GST-ANAC019 NAC domain, 0.115 E-score with GST-SND1(1-203) and 0.401 E-score with GST-WRKY1(266-371).

GCGTCAAC: the binding signal with GST-ANAC092(1-176) worked out at 0.119 E-score; with GST-ANAC019 NAC domain it was 0.0778 E-score; in assay [1], 0.109 E-score; with GST-NST2(1-184) it was 0.0734 E-score; with GST-SND1(1-203), 0.192 E-score; with GST-WRKY1(266-371), 0.443 E-score.

Turning to CTGACTTC, the binding signal with GST-ANAC019 NAC domain is 0.0546 E-score; in the assay with GST-NTL8 NAC domain it was 0.113 E-score; with GST-SND1(1-203), 0.0589 E-score; with GST-WRKY1(266-371) it was 0.412 E-score.

AAGGGTCA: the results for the binding signal with GST-NTL6(1-168), in the assay with GST-SND1(1-203) and in the assay with GST-WRKY1(266-371) were 0.0797 E-score, 0.0922 E-score and 0.409 E-score, respectively.

For GCTTTCCC, the binding signal came to 0.124 E-score with GST-ANAC092(1-176); 0.142 E-score with GST-NTL6(1-168); 0.0714 E-score in the assay with GST-ANAC019 NAC domain; 0.117 E-score in [1]; 0.423 E-score in the assay with GST-NTL8 NAC domain; 0.0912 E-score with GST-SND1(1-203).
